Results published in PubChem BioAssay AID651718 (The Scripps Research Institute Molecular Screening Center, 2012).
The campaign covered roughly 360,000 compounds. About 2,700 (0.75%) were called active. The entries come from a sample that favours actives as a whole. A number with no mark means an inactive call. Rule as the data show it: active = inhibition above about 4.5%; inactive = the rest.

Test system: Methionine sulfoxide reductase A (Bos taurus)
Assay: bovine MsrA enzyme inhibitors, primary screen, biochemical, absorbance, HTS (AID 651718);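 also: 0% = vehicle wells with enzyme and 100% = reference inhibitor wells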
Settings: purified bovine MsrA, absorbance read-out; at 15.5 µM; stronger effect = higher value

| SMILES | inhibition |
| --- | --- |
| Clc1ccc([C@@H]2CC3CCC2N3)cn1 (stereo not given in full) | -0.82% |
| CCCCC(=O)N/N=C/c1c(O)n(CC)c(=S)n(CC)c1=O | 5.43% (active) |
| Brc1ccc2c(c1)CNCc1cnnn1-2 | -0.08% |
| CCN(CC)C(=O)[C@@H]1C=C2c3cccc4[nH]c(Br)c(c34)C[C@H]2N(C)C1 | 0% |
| COC1C(O)C(C)OC(OC2CCC3(C=O)C(CCC4C3CCC3(C)C(C5=CC(=O)OC5)CCC43O)C2)C1O (stereo not given) | 0.09% |
| CCC(C)NC1(c2ccccc2)CCCCC1 (stereo not given) | -0.91% |
| Cc1ccc(CN2CCCC(C(=O)c3ccc4c(c3)OCO4)C2)cc1C (stereo not given) | 0.84% |
| COc1cc(OC)cc(C(=O)NCCN2CCC3(CC2)C(=O)NCN3c2ccccc2)c1 | 0% |
| COc1cccc(CN2CCCC(C(=O)c3ccccc3SC)C2)c1O (stereo not given) | 1.68% |
| O=S(=O)(c1ccccc1)N1CCC2CCNC2C1 (stereo not given) | -0.74% |
| CS(=O)(=O)N1CCC2CCNC2C1 (stereo not given) | 0.9% |
| CCOc1ccc(-c2cc(C)[n+](CCN(CC)CC)c(-c3ccc(OCC)cc3)c2)cc1 | 5.24% (active) |
| COc1ccc(C(=O)C2CCCN(Cc3ccc(C)s3)C2)cc1OC (stereo not given) | 4.73% (active) |
| COc1ccc2c(c1)[C@@]13CCCCC1[C@@H](C2)NCC3 (stereo not given in full) | 0.27% |
| Cc1cc(N2CCNC[C@@H]2C)ccc1N1CC[C@H](O)C1 | 0% |
